# About 79,000 compounds went through this panel and 15% of them were active in at least one assay; those are over-represented in the sample as a whole. Values without a mark were called inactive. Active and inactive are the calls of the source. Rule as the data show it: active = growth inhibition above about 70%; inactive = the rest.
# How the values were obtained:
# [1] = NCI Yeast Anticancer Drug Screen. Data for the rad50 strain (AID 155);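 also: 0% = growth of vehicle-only cultures of the same strain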; settings: S. cerevisiae rad50 strain growth inhibition; at 50.0 µM; hits give high values
# In short: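 Growth of the mutant yeast was measured after compound exposure and referenced to vehicle-treated cultures.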
# [2] = NCI Yeast Anticancer Drug Screen. Data for the mec2-1 strain (AID 157); settings: S. cerevisiae mec2-1 strain, at 50.0 µM, hits give high values
# In short: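 Cells of the genetically defined mec2-1 yeast strain are incubated with test compound. Inhibition of growth is calculated against vehicle-treated controls.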
# [3] = NCI Yeast Anticancer Drug Screen. Data for the sgs1 mgt1 strain (AID 161);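 also: 0% = growth of cultures given vehicle only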; settings: S. cerevisiae sgs1 mgt1 strain, at 50.0 µM, hits give high values
# In short: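 Genetically altered yeast, compound exposure, growth inhibition relative to vehicle.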
# [4] = NCI Yeast Anticancer Drug Screen. Data for the cln2 rad14 strain (AID 165);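 also: 0% = growth equal to vehicle treated cultures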; settings: S. cerevisiae cln2 rad14 strain, at 50.0 µM, hits give high values
# In short: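 The screen exposed genetically defined yeast (cln2 rad14) to test compounds and scored growth inhibition relative to vehicle-treated controls.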
# [5] = NCI Yeast Anticancer Drug Screen. Data for the bub3 strain (AID 167); settings: S. cerevisiae bub3 mutant strain, at 50.0 µM, hits give high values
# In short: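 Whole-cell yeast assay. The mutant strain was incubated with compounds, and growth inhibition was determined by comparison with vehicle-treated cells.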
# [6] = NCI Yeast Anticancer Drug Screen. Data for the mlh1 rad18 strain (AID 175); settings: S. cerevisiae mlh1 rad18 strain growth inhibition; at 50.0 µM; hits give high values
# In short: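 Compound-treated yeast growth, normalised to vehicle controls. Strain bears defined DNA repair mutations.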
Structure (SMILES),growth inhibition [1],growth inhibition [2],growth inhibition [3],growth inhibition [4],growth inhibition [5],growth inhibition [6]
CCC(C)(O)P(=O)(O)O (stereo not given),5.15%,7.1%,0.35%,-30.4%,0.85%,7.6%
COc1ccc(CC2Cc3ccccc3CC(=O)N2)cc1OC (stereo not given),36.5%,-54.3%,-4.4%,3.65%,25.6%,-38.1%
COCCCNC(=O)c1nc2ccccc2c(=O)n1NC(=O)Cc1ccccc1,-14.1%,-19.8%,7%,4.35%,0.3%,-7.75%
CC1(C(=O)O)CCCC2(C)C3=CC(=O)CCC3=CCC12 (stereo not given),-3.7%,18.1%,8.7%,2.95%,24.7%,4.5%
N#CC(CNC1CCCCC1)c1ccccc1 (stereo not given),-9.35%,-4.35%,4.3%,-32.7%,15.1%,10.7%
CCCCN=C1NC(N)=NC(C)(C)N1,-0.1%,-0.35%,-0.75%,-37.5%,-13.3%,-18.9%
C(=N\C(/N=C/c1ccccc1)c1ccccc1)/c1ccccc1,0.4%,-4.8%,-3.25%,-43.8%,2.55%,-6.2%
COc1c(O)c2c3c(cc(C)cc3c1C(C)C)OC2,93.3% (active),94.5% (active),94.3% (active),93.1% (active),93.4% (active),93.1% (active)
Cc1cc2c(C(C)C)c(O)c(O)c(C=Nc3ccccc3O)c2c(O)c1-c1c(C)cc2c(C(C)C)c(O)c(O)c(C=Nc3ccccc3O)c2c1O,-25.3%,-9.2%,-20.9%,-23.4%,-9.75%,-26.3%
CNc1nc2c(s1)c1c(O)c3c(O)c(C)c4c(c32)C(=O)C(C)(O/C=C/C(OC)C(C)C(OC(C)=O)C(C)C(O)C(C)C(O)C(C)/C=C/C=C(/C)C(=O)N1)O4 (stereo not given),14.1%,13.8%,9.1%,9.7%,21.2%,20.5%
NC(=O)NCSCNC(N)=O,-0.7%,-0.2%,-7.35%,8.15%,-2.75%,4.5%
CC1(C)C2CCC(CCOC(=O)COc3ccc(Cl)cc3)C1C2 (stereo not given),-9.45%,5.5%,12.1%,-44.2%,3.15%,12.6%
Cn1nc(-c2ccccc2)c([N+](=O)[O-])c1NCc1ccccc1,-0.8%,-1.95%,-4.4%,-29.1%,6.4%,1.15%
CON(C)c1nc(N(C)OC)nc(N(C)OC)n1,-8.05%,-48.2%,-28.8%,7.85%,-22.9%,-12.5%
CCOC(=Nc1cccc2ccccc12)Nc1cccc2ccccc12,-5.9%,-6.95%,-8.6%,-25.2%,-15.8%,-6.65%
CCOC(=O)C(NC(=O)Nc1ccccc1F)(OC)C(F)(F)F (stereo not given),-23.1%,-38.3%,-75.4%,-4.3%,-28%,-59.6%
NCC(=O)Nc1ccc(Cl)cc1C(=O)c1ccc[nH]1,1.4%,-16%,-27.6%,-42.4%,-53.5%,0.85%
C=CCOC(=O)NCC(=O)NC(C)C(N)=O (stereo not given),-22.7%,-14.2%,-19.1%,2.55%,-5.5%,4.25%
O=C(Nc1cccc2c(NC(=O)N3CCCCC3)cccc12)N1CCCCC1,-16.2%,-26.2%,1.25%,4.1%,9.55%,2.8%
CCOC(=O)c1cc2cc(Br)ccc2[nH]1,2%,-24%,8.5%,5.9%,-2.7%,20.4%

# Source: PubChem BioAssay (NCI)
